The list is not random: actives were taken first. Their share in the collection is about 3.4%.
TEAD-YAP inh: TEAD-YAP interaction inhibition | HEK-TIYL cells, TEAD-Gal4/YAP UAS-luciferase luminescence | 640,000 compounds, 1.4% hits | inhibition, % at 9.12 µM; in the data active means inhibition above about 32%;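 further: 0% = median of test compound wells and 100% = reference inhibitor wells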
FBW7 act: activators of human E3 ligase FBW7; 650,000 compounds, 0.13% hits; normalized activity (activation), % at 26.1 µM; AlphaScreen FBW7–phospho-cyclin E peptide binding, activator screen; in the data active means normalized activity above about 1.9%;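 further: purified mutant Fbw7 with reduced substrate affinity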
GPR151 ag: human GPR151 activation; Q8TDV0; PathHunter beta-arrestin GPR151 cells, luminescence; activation, % at 11.2 µM; 650,000 compounds, 1% hits; AID 1508602; in the data active means activation above about 4.9%;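 further: 0% = median of compound wells and 100% = cells with positive control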
Target sequence (Q8TDV0 whole entry, looked up): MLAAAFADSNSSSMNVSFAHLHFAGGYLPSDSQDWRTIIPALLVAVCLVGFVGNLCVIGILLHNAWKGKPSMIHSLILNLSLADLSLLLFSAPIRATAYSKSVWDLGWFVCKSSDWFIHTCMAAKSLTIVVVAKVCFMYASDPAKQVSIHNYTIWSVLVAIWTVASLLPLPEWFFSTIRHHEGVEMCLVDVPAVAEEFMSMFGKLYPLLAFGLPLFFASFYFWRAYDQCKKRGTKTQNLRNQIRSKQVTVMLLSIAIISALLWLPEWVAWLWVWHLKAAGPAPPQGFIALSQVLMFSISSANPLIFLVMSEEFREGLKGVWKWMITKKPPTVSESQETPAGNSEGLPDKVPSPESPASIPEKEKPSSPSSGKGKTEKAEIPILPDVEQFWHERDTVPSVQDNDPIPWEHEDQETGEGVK
MITF primary: human MITF inhibition, primary screen; 650,000 compounds, 0.91% hits; inhibition, % at 2.6 µM; O75030; AlphaScreen MITF homodimerization, bead proximity signal; in the data active means inhibition above about 50%;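 further: 0% = vehicle wells with protein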
MITF confirm: human MITF inhibition, confirmation. AID 1259372. 4,700 compounds, 16% hits. shares compounds with MITF primary. AlphaScreen MITF homodimerization, biotin/His-MITF beads. inhibition, % at 2.6 µM;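 active means inhibition above a cutoff derived from the DMSO control wells, cut at about 28% in these data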;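 further: 0% = MITF dimer wells with DMSO only; inhibitors lower the bead chemiluminescence by keeping MITF from dimerizing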
AS interf DR: AlphaScreen optical interference, dose response counter-screen; 480 compounds, 6% hits; AID 1259373; IC50, µM; shares compounds with MITF primary; AlphaScreen optical interference counterscreen, cell-free; call rule not given here
AlphaScreen intf2: counter-screen: compounds optically interfering with AlphaScreen; inhibition, % at 2.6 µM; shares compounds with MITF primary; LysRS AlphaScreen counterscreen, signal interference, triplicate; 4,700 compounds, 7.6% hits;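 active means inhibition above a cutoff derived from the DMSO control wells, cut at about 30% in these data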
* = called active by the depositor; x = no result shown.

SMILES	TEAD-YAP inh	FBW7 act	GPR151 ag	MITF primary	MITF confirm	AlphaScreen intf2	others
CCCC1CCC(c2ccc(C(=O)Nn3c(-c4cc(OC)c(OC)c(OC)c4)nc4ccccc4c3=O)cc2)CC1 (configuration not stated)	-0.9	-0.1	-0.2	-8.5	x	x
CC(C)C(NC(=O)c1ccccc1NC(=O)c1ccccc1)C(=O)NCc1ccco1 (configuration not stated)	12.1	-0.1	-0.4	8.8	x	x
Cc1ncc(CO)c(/C=N/Nc2ccc(C(F)(F)F)cn2)c1O	30.0	-1.2	3.7	57.5*	22.6	100.3*
O=C(O)CCN1CCN(c2ccccc2F)CC1	2.6	0.1	-0.1	13.7	x	x
CC(C)N1CCN(C(=O)c2ccco2)CC1	3.3	0.0	0.5	50.6*	1.8	0.9
CCOC(=O)CS(=O)(=O)c1ccc(C(=O)NC(CC)Cc2ccccc2)cc1[N+](=O)[O-] (configuration not stated)	-24.0	-0.2	-0.8	2.3	x	x
CCOc1ccc(C2C(C#N)=C(N)Oc3n[nH]c(-c4ccc([N+](=O)[O-])cc4)c32)cc1 (configuration not stated)	-2.9	-0.9	-1.8	-3.9	x	x
CN(C)CCN(C)Cc1ccc(F)c(F)c1	11.2	0.0	-1.1	51.2*	6.9	-0.3
OC1CCN(c2ccnc3c(-c4ccc5[nH]ccc5c4)cnn23)CC1	-32.9	0.3	-1.2	14.7	x	x
COc1cc(/C=N\NC(=O)CN2CCN(C)CC2)cc(OC)c1	6.7	0.1	0.5	55.9*	-0.1	-2.9
O=S(=O)(c1ccc2ccccc2c1)N1CCN(Cc2ccccc2Cl)CC1	-7.9	0.0	0.3	57.8*	-36.1	10.6
Cc1cccc(NC(=O)NC2CCS(=O)(=O)C2)c1 (configuration not stated)	2.9	-0.3	-0.3	1.7	x	x
COc1ccccc1Cc1nc2ccccc2nc1SCC(=O)Nc1ccc(OC)c(OC)c1	-26.0	0.1	4.2	73.0*	3.6	-6.0
C=CCc1cc(C)ccc1OCCCCn1ccnc1	-7.4	0.3	-1.5	74.5*	35.4*	3.3	AS interf DR=>6.48
Cc1cc(N)n(-c2ccc(Oc3ccccc3)cc2S(=O)(=O)O)n1	5.7	1.0	-1.1	51.9*	4.6	4.4
Nc1ccc(C(=O)N/N=C2\CCCc3ccccc32)cc1	-19.1	-0.2	1.0	-5.5	x	x
COc1cccc(N2C(=O)c3cccc4c(N5CCCC5)ccc(c34)C2=O)c1	1.6	0.1	-0.7	4.0	x	x
O=[N+]([O-])c1cc(C=Nc2ccc(N3CCOCC3)cc2)c(O)c([N+](=O)[O-])c1	2.6	-1.5	-0.5	74.5*	83.3*	-3.4	AS interf DR=>6.48
Fc1ccc(OCCCn2cncn2)cc1	3.7	0.4	0.1	70.5*	8.2	19.4
CCCCC(=O)NC(c1ccc(N(CC)CC)cc1)c1ccc2cccnc2c1O (configuration not stated)	25.0	-0.5	1.3	15.2	x	x
Cc1nccn1CCOc1ccc(Cl)cc1	-18.3	0.2	-0.7	62.9*	17.6	-6.9
COc1cc(NC(=O)c2ccc(-c3ccc(C(N)=O)cc3)s2)cc(OC)c1OC	10.2	-0.1	-0.4	1.9	x	x
CC1CCC(N2CCN(Cc3ccco3)CC2)CC1 (configuration not stated)	7.9	0.0	0.5	71.1*	27.5*	11.5	AS interf DR=>6.25
CC(C)n1cnc2c(N)nc(Nc3ccc4ncccc4c3)nc21	-35.0	-0.2	-0.6	4.7	x	x
O=[N+]([O-])c1cccc(OCCCN2CCN(Cc3ccccc3)CC2)c1	2.4	-0.2	-1.6	76.2*	2.9	-0.1
SMILES	TEAD-YAP inh	FBW7 act	GPR151 ag	MITF primary	MITF confirm	AlphaScreen intf2	others
Oc1c(Cl)cc(Cl)c2cccnc12	1.7	-0.1	-1.2	-4.2	x	x
c1coc(CNc2ccc3ncc(-c4ccco4)n3n2)c1	0.4	1.6	-0.1	55.6*	84.0*	19.1	AS interf DR=>6.48
COc1ccc(CN2CCN(CC3CC4C=CC3C4)CC2)c(OC)c1OC (configuration not stated)	1.6	-0.1	-0.5	70.5*	-3.9	-6.8
CC(=O)c1cccc(-c2nc(Nc3ccccc3)c3ncn(-c4ccsc4)c3n2)c1	-4.3	0.1	0.6	-19.9	x	x
CN(C)C(CNCC(O)COc1ccccc1)c1cccs1 (configuration not stated)	9.1	-0.2	2.3	70.6*	-3.0	1.9
O=C(NC(c1ccccc1)c1ccccc1)N1CCC(Cn2cnc3ccccc32)CC1	3.2	-0.2	-0.1	56.1*	5.3	12.2
O=C(c1ccccc1)N1CCC(N2CCN(Cc3ccccc3)CC2)CC1	10.8	0.4	-2.3	83.1*	4.6	-2.0
CCCN1CCC(N2CCN(S(=O)(=O)c3ccc(F)cc3)CC2)CC1	11.6	0.1	0.6	54.5*	8.8	11.4
Cc1cc(/C=C2/C(=N)N3C(=NC2=O)SN=C3S(C)(=O)=O)c(C)n1-c1ccccc1F	3.5	0.7	-1.5	15.0	x	x
O=C(/C=C/c1ccco1)Nc1ccc(S(=O)(=O)N2CCCCCC2)cc1	2.3	-0.2	-0.7	-5.8	x	x
COc1cccc(/C=N\NC(=O)c2n[nH]c3c2CCCC3)c1OC	-21.5	0.8	-0.9	-14.9	x	x
COC1(OC)N=C(N)C2(C#N)C(c3cccc(OCc4ccccc4)c3)C12C#N (configuration not stated)	-3.5	-0.2	-1.2	35.4	x	x
O=C(c1ccco1)N1CCN(C2CCN(Cc3ccccc3)CC2)CC1	-4.9	-0.3	0.5	59.9*	-9.0	3.8
CCOc1ccc(CN2CCN(Cc3ccc(OC)cc3)CC2)cc1	3.6	-0.2	2.8	57.8*	19.5	16.0
COC(=O)CSc1nnc(-c2cnccn2)n1C	-3.6	-0.3	0.5	64.9*	36.0*	10.8	AS interf DR=>6.48
Cn1c(SCC#N)nnc1-c1cnccn1	-0.9	-0.3	0.5	68.6*	9.7	18.5
N#CCSc1nc2cc(C(=O)NCc3ccccc3Cl)ccc2c(=O)n1C1CCCCC1	2.5	0.0	-1.5	2.6	x	x
COCCNC(=O)c1cc2c(n(-c3ccc(C)cc3)c1=O)CC(C)(C)CC2=O	-9.5	0.2	-1.2	-1.6	x	x
COc1cccc(CN2CCN(C3CCCCC3OC)CC2)c1OC (configuration not stated)	4.2	-0.2	-0.2	74.0*	7.4	11.4
COc1cc(CN2CCN(Cc3ccccc3Cl)CC2)cc2c1OCO2	-2.5	0.1	-1.0	75.6*	14.6	12.0
O=C(CCc1nnc(Cc2ccc3c(c2)OCO3)o1)NC1CCCCCC1	6.4	0.3	1.8	9.9	x	x
COc1cc(Nc2nc(N3CCCC3CO)nc3c2ncn3C(C)C)cc(OC)c1OC (configuration not stated)	14.2	0.3	2.8	-1.6	x	x
NC(=O)Cn1nnc(-c2ccccc2NC(=O)c2ccccc2Cl)n1	16.1	1.4	-2.1	11.1	x	x
CCOc1ccc(NC(=O)COc2c(C)cccc2C)cc1	31.4	0.0	0.1	-23.2	x	x
CCOc1ccc(CN2CCN(Cc3cccc([N+](=O)[O-])c3)CC2)cc1	13.4	-0.4	0.8	59.7*	13.9	20.5
CCOc1cc(C(Nc2ccccn2)c2ccc3cccnc3c2O)ccc1O (configuration not stated)	-6.6	-1.1	0.2	49.9	x	x
COc1cc(OC)c(OC)cc1CN1CCN(Cc2cc(OC)c3c(c2)OCO3)CC1	4.0	-0.1	-0.7	58.9*	-7.5	-6.1
O=C(c1cc(-c2ccccc2F)no1)N1CCN(Cc2ccccc2)CC1	-15.3	0.1	2.0	0.2	x	x

Screening results: PubChem, The Scripps Research Institute Molecular Screening Center
